A selection: hits, their analogues and other compounds. The true share with any hit is near 4.1%.
hgDAF12 agonist = H. glycines DAF-12 receptor agonists, primary screen, cell-based, luminescence, HEK293, GAL4 fusion, UAS-luciferase; HEK293 GAL4-hgDAF12 UAS-luciferase reporter, agonist luminescence; normalized to butyrate control; activation, % at 6.8 µM; 370,000 tested, 1.8% active;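 active = activation above a cutoff set at the mean of all screened compounds plus 3 SD, cut at about 10% in these data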
ssDAF-12 act = S. stercoralis DAF-12 nuclear receptor activators, primary screen, cell-based, luminescence, HEK293, GRIP1 co-expression, lit1-tk-luc. HEK293 ssDAF-12/GRIP1 lit1-tk-luc reporter; % of 3 µM dafachronic acid response. AID 652126, 2013. Nuclear hormone receptor DAF-12 (Strongyloides stercoralis). 370,000 tested, 1% active. activation, % at 6.8 µM;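 active = activation above the mean over all tested compounds plus 3 SD, cut at about 0.9% in these data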
DAX1 inh-1 = DAX1 (NR0B1) inhibitors on StAR promoter, primary screen, cell-based, luminescence, SF-1 (NR5A1), full-length DAX-1; AID 652010, 2013; 370,000 tested, 1.1% active; inhibition, % at 6.8 µM; HEK293T StAR-luciferase reporter, SF-1/DAX-1 repression relief;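 active = inhibition above the mean over all tested compounds plus 3 SD, cut at about 3.6% in these data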;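 also: higher inhibition means more luminescence from relief of DAX-1 repression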
DAX1 inh-2 = DAX1 (NR0B1) inhibitors, primary screen, cell-based, HEK293, Gal4-DAX1, luciferase luminescence | Nuclear receptor subfamily 0 group B member 1 (Homo sapiens), P51843 | 340,000 tested, 0.99% active | HEK293 Gal4-DAX1 luciferase reporter | inhibition, % at 6.75 µM;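 active = inhibition above the mean over all tested compounds plus 3 SD, cut at about 4.2% in these data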;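 also: inhibition shows as a rise in luminescence from relieved DAX1 repression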
hcDAF12 agonist = H. contortus DAF-12 nuclear receptor activators, primary screen, cell-based, luminescence, HEK293, lit1-tk-luc reporter; HEK293 hcDAF-12 lit1-tk-luc reporter; 0% DMSO, 100% Δ7-dafachronic acid; activation, % at 6.8 µM; 370,000 tested, 1.4% active; AID 652067, 2013;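 active = activation above the mean of all tested compounds plus 3 SD, cut at about 5.5% in these data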
DAX1 conf = DAX1 (NR0B1) inhibitors relieving SF-1 repression, confirmation, cell-based, luminescence, HEK293T, full-length DAX-1, SF-1 activated StAR promoter; 2,400 tested, 87% active; AID 652134, 2013; HEK293T StAR-promoter luciferase reporter, SF-1/DAX-1 repression; shares compounds with DAX1 inh-1; inhibition, % at 6.8 µM;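 active = inhibition above the average of every tested compound plus 3 SD, cut at about 3.8% in these data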
Target sequence (P51843 whole entry, looked up): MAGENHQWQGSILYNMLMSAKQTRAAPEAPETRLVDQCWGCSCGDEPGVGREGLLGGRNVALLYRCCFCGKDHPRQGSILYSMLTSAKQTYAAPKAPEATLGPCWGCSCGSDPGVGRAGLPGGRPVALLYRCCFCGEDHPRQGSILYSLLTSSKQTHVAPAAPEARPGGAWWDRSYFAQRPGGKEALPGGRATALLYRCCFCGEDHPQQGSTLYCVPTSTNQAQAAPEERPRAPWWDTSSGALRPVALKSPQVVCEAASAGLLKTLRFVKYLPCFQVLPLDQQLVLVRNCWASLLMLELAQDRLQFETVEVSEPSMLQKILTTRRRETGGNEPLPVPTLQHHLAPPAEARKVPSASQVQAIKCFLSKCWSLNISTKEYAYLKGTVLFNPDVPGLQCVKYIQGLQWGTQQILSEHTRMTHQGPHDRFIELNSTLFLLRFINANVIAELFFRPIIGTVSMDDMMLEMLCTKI
SF1 mutant ctr = StAR reporter signal changes without DAX1, counter-screen for DAX1 inhibitor project, cell-based, luminescence, AF-2 mutant SF-1, transactivation | HEK293 StAR-luciferase, SF-1 AF2 mutant | inhibition, % at 6.8 µM | 2,400 tested, 78% active | shares compounds with DAX1 inh-1;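 active = inhibition above the mean of all tested compounds plus 3 SD, cut at about 3% in these data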
LXRb hcDAF ctr = LXR agonists, Gal4 luciferase reporter, confirmation, counter-screen for hcDAF-12 agonist project, cell-based, luminescence, HEK293, H. contortus campaign. shares compounds with hcDAF12 agonist. 3,400 tested, under 10 active. activation, % at 6.8 µM. HEK293 Gal4-LXR tk-luc reporter, 24 h; normalized: DMSO 0%, positive control 100%;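 active = mean percent activation of the reporter above a cutoff set as the average over tested compounds plus their standard deviation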
hcDAF12 conf = H. contortus DAF-12 receptor agonists, confirmation, cell-based, luminescence, HEK293, lit1-tk-luc, triplicate; activation, % at 6.8 µM; shares compounds with hcDAF12 agonist; AID 743032, 2013; HEK293 hcDAF-12 lit1-tk-luc reporter; % of Δ7-dafachronic acid response; 3,400 tested, 61% active;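 active = mean activation across triplicate tests above the threshold derived from the earlier primary screen, cut at about 5.5% in these data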
hgDAF12 conf = H. glycines DAF-12 receptor agonists, confirmation, cell-based, luminescence, HEK293, GAL4-LBD fusion | HEK293 GAL4-hgDAF12 luciferase reporter, agonist mode; percent of butyrate response | activation, % at 6.8 µM | 3,300 tested, 80% active | shares compounds with hgDAF12 agonist;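 active = mean activation over triplicate wells above the hit cutoff derived from the earlier primary screen, cut at about 11% in these data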
LXRb DAF12 ctr = LXR agonists, Gal4 luciferase reporter, confirmation, counter-screen for hgDAF-12 agonist project, cell-based, luminescence, HEK293, H. glycines campaign | 24 h | activation, % at 6.8 µM | 3,300 tested, under 10 active | shares compounds with hgDAF12 agonist;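 active = mean activation of the triplicate above a set limit carried over from the primary screen, none filed active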
Of the large screens only hits and unclear results are named; the others gave an inactive call (follow-up assays come after a bar, where shown).

Cc1cccc(C(=O)NC2=NCCS2)c1	hgDAF12 agonist 18, ssDAF-12 act 1.2, DAX1 inh-1 4.6 | DAX1 conf 13 | SF1 mutant ctr 8.1 | hgDAF12 conf 14 | LXRb DAF12 ctr inactive
CCCC[C@@H]1C(=O)N2N=Cc3cc(C)c(C)cc3[C@H]2N2N=Cc3cc(C)c(C)cc3[C@@H]12	none (no result: DAX1 inh-2)
Nc1nc(-c2ccc3ccccc3c2)cs1	hgDAF12 agonist 18, DAX1 inh-1 12, hcDAF12 agonist 6.4 | DAX1 conf 9.9 | SF1 mutant ctr 7.5 | hgDAF12 conf 15 | LXRb DAF12 ctr inactive
c1ccc2c(c1)CC/C2=N/Nc1nc2ccccc2[nH]1	hgDAF12 agonist 14, DAX1 inh-1 7.3 | DAX1 conf 11 | SF1 mutant ctr 11 | hgDAF12 conf inactive | LXRb DAF12 ctr inactive
COc1cccc(CNC(=O)[C@H]2CCCN2C(=O)[C@H]2CCCN2C(=O)c2ccc(F)c(F)c2)c1	none (no result: DAX1 inh-2)
CCOC(=O)c1c(C)[nH]c(N=Nc2cccc(OC)c2)c1C	hgDAF12 agonist 16, DAX1 inh-1 4.9, hcDAF12 agonist 5.9 | DAX1 conf 16 | SF1 mutant ctr 8.0 | hgDAF12 conf 21 | LXRb DAF12 ctr inactive
Cn1c(O)c(N=NC(=O)c2cc(-c3cccs3)nc3ccccc23)c2ccccc21	none
OC[C@H]1O[C@@H](c2nc(-c3nc(-c4ccc(F)cc4)no3)cs2)[C@H](O)[C@@H]1O	hgDAF12 agonist 13.3, DAX1 inh-1 9.8 (no result: DAX1 inh-2) | DAX1 conf 13.4 | SF1 mutant ctr 7.2 | hgDAF12 conf 16.2 | LXRb DAF12 ctr inactive
COC(=O)[C@]12C[C@H](CC(=O)NCc3ccc(OC)c(OC)c3)C(=O)N(Cc3cccc4ccccc34)C1=C[C@H](C1CCCC1)O[C@@H]2C	none (no result: DAX1 inh-2)
Cc1cc(C)nc(SCC(=O)Nc2ccc(S(=O)(=O)Nc3ncccn3)cc2)n1	none
CCn1c(C)cc(C(=O)COC(=O)c2cccnc2SC)c1C	hgDAF12 agonist 14.6, DAX1 inh-1 5.9, DAX1 inh-2 7.9 | DAX1 conf 6.1 | SF1 mutant ctr 4.4 | hgDAF12 conf 14.3 | LXRb DAF12 ctr inactive
O=C(CNC(=O)c1cccs1)OCc1ccc(Br)cc1	none

Screening data as filed in PubChem.
